Records with an inconclusive call do not appear. The source made the active and inactive calls. Calls follow the shape of the dose curve; as a rule, active = well fitted cell-killing curve with a large enough effect; inconclusive = small, poorly fitted or top-dose-only effect; inactive = flat fitted curve, though single readings scatter.

This experiment can be described thus: Cell Viability - LYMP1-002 - Assay at 16 hr (AID 948). The following applies: LYMP1-002 lymphoblastoid cell viability; series mostly up to 92.2 µM. From the text: NIH Chemical Genomics Center [NCGC]
NIH Molecular Libraries Screening Centers Network [MLSCN]
National Institutes of Environmental Health Sciences [NIEHS]
National Toxicology Program [NTP]
We have developed a 1536-well cell-based assay for quantitative high throughput screening (qHTS) against a number of cell lines to determine in vitro cytotoxicity of small molecules. This particular assay uses a human lymphoblastoid cell line (LYMP1-002) purchased from Coriell Institute for Medical Research.
NCGC Assay Protocol Summary:
The CellTiter-Glo luminescent cell viability assay (Promega) is a homogeneous method to measure the number of viable cells in culture. The end point readout of this assay is based on quantitation of intracellular ATP, an indicator of metabolic activity, using the luciferase reaction. Luciferase catalyzes the oxidation of beetle Luciferin to oxyluciferin and light in the presence of ATP. The luminescent signal is proportional to amount of ATP present.
Using the CellTiter-Glo luminescent cell viability assay, the amount of cellular ATP was measured in the lymphoblastoid cell line with complete culture medium following compound treatment for 16 hours. The assay was performed in opaque white Kalypsys 1536-well plates. In the screen, tetraoctylammonium bromide was used as positive control. Library compounds were measured for their ability to cause acute toxicity in the cell line, as reflected by a decrease in intracellular ATP levels, in a concentration-dependent manner. […] AC50 values were determined from concentration-response data modeled with the standard Hill equation.
qHTS protocol for CellTiter Glo lymphoblastoid cellular assay
[Step] [Parameter] [Value] [Description]
1. Reagent; 5 uL; 2500 lymphoblastoid cells/well
2. Time; 5 hr; 37 C incubation
4. Controls; 23 nL; Tetraoctylammonium bromide 6.4pM to 92 uM
5. Time; 16 hr; 37 C incubation
6. Reagent; 5 uL; CellTiter Glo reagent
7. Time; 30 min; Room Temperature
8. Detection; Luminescence; Viewlux plate reader
Keywords: cell viability, cytotoxicity, lymphoblastoid cell line, luminescence, NTPHTS, NTPHTS_NCGC, NIEHS, DSSTox, MLSMR, MLSCN, NIH Roadmap, qHTS, NCGC
As for `COc1cc(Cc2cnc(N)nc2N)cc(OC)c1OC`, the molecule was called inactive. To `CCCCOCCOCCOCc1cc2c(cc1CCC)OCO2` belongs “inactive”; to `CCCCNC(=O)NS(=O)(=O)c1ccc(C)cc1`, “inactive”; to `COc1ccc(CN(CCN(C)C)c2ccccn2)cc1`, “inactive”. For `NC(=O)N1c2ccccc2C=Cc2ccccc21`, the molecule was classed as inactive. For `O=c1[nH]c(=O)n([C@H]2C[C@H](O)[C@@H](CO)O2)cc1Br`, the molecule was called inactive. To `CN=C(NC#N)NCCSCc1nc[nH]c1C` belongs “inactive”; to `NC(=Nc1ccccc1)Nc1ccccc1`, “inactive”; to `Nc1nc(N)c2nc(-c3ccccc3)c(N)nc2n1`, “inactive”. With `COC(=O)[C@H]1[C@H]2C[C@@H]3c4[nH]c5cc(OC)ccc5c4CCN3C[C@H]2C[C@@H](OC(=O)c2cc(OC)c(OC)c(OC)c2)[C@@H]1OC`, the outcome was inactive.

These data come from PubChem BioAssay (NCATS).
